From PubChem BioAssay (NCATS)
Several values for one entry are separate records, joined by “and”; a condition that tells them apart may be missing. Identical values can stand only once. Records with an inconclusive call do not appear. A call without a number means that no potency is given here. Activity calls are given as the source filed them. Calls come from the whole dose curve; as a rule, active = well fitted cell-killing curve with a large enough effect; inconclusive = small, poorly fitted or top-dose-only effect; inactive = no such curve, though single readings can be large or run the other way.
Potency is the fitted concentration of half-maximal effect.

Assay: qHTS of pediatric cancer cell lines to identify multiple opportunities for drug repurposing: Primary screen for Saos-2 cells (AID 1347097); note: nearly all actives have a fitted effect of over 40% in size
Details: Saos-2 viability, CellTiter-Glo ATP luminescence, 48 h; series mostly up to 46 µM
Outline: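 Cells plated at 500-1,000/well in growth medium, compounds added after 5 h. MIPE tested at 11 points (from 0.78 nM), NPC at 8 points (from 0.59 nM). CellTiter-Glo luminescence after 48 h; concentration-response curves from primary screen.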
With `C[C@@H]1CC(=O)NN=C1c1ccc(NN=C(C#N)C#N)cc1` the Potency was 18.7 µM (active).
With `CS(=O)(=O)Nc1ccc([N+](=O)[O-])cc1Oc1ccccc1` the Potency was “inactive”.
For `CS(=O)(=O)CCNCc1ccc(-c2ccc3ncnc(Nc4ccc(OCc5cccc(F)c5)c(Cl)c4)c3c2)o1`, the Potency was 29.6 µM (active).
With `CC(C(=O)O)c1cccc(C(=O)c2ccccc2)c1` (stereo unspecified) the Potency was “inactive”.
For `Cn1c(=O)c2c(ncn2C)n(C)c1=O`, the Potency was “inactive”.
In the case of `Nc1nnc(-c2cccc(Cl)c2Cl)c(N)n1`, the Potency is reported as “inactive”.
In the case of `Clc1ccccc1C(c1ccccc1)(c1ccccc1)n1ccnc1`, the Potency is reported as 26.6 µM (active) and 33.2 µM (active).
In the case of `CC(=O)OCC(CCn1cnc2cnc(N)nc21)COC(C)=O`, the Potency is reported as “inactive”.
For `CN(Cc1cnc2nc(N)nc(N)c2n1)c1ccc(C(=O)N[C@@H](CCC(=O)O)C(=O)O)cc1`, the Potency was “inactive”.
For `CC(C)C(=O)Nc1ccc([N+](=O)[O-])c(C(F)(F)F)c1`, the Potency was 0.59 µM (active).
In the case of `CN1CCN(CCCN2c3ccccc3Sc3ccc(Cl)cc32)CC1`, the Potency is reported as 0.235 µM (active).
For `CC[C@@]1(O)C(=O)OCc2c1cc1n(c2=O)Cc2cc3c(CN(C)C)c(O)ccc3nc2-1`, the Potency was 29.9 nM (active) and 235 nM (active).
For `COc1ccc(CCN(C)CCCC(C#N)(c2ccc(OC)c(OC)c2)C(C)C)cc1OC` (stereo unspecified), the Potency was “inactive”.
In the case of `CC1(CN2CCC(n3c(=O)[nH]c4ccccc43)CC2)OCc2ccccc2-n2cccc21` (stereo unspecified), the Potency is reported as “inactive”.
For `Cc1cnc(C(=O)NCCc2ccc(S(=O)(=O)NC(=O)NC3CCCCC3)cc2)cn1`, the Potency was “inactive”.
In the case of `Cc1cn([C@H]2C[C@H](N=[N+]=[N-])[C@@H](CO)O2)c(=O)[nH]c1=O`, the Potency is reported as “inactive”.
In the case of `CC1COc2c(N3CCN(C)CC3)c(F)cc3c(=O)c(C(=O)O)cn1c23` (stereo unspecified), the Potency is reported as “inactive”.
With `CCOC(=O)Nc1ccc(NCc2ccc(F)cc2)nc1N` the Potency was “inactive”.
With `CN1CCC(=C2c3ccccc3CC(=O)c3sccc32)CC1` the Potency was “inactive”.
For `Cc1ccc(-c2cc(C(F)(F)F)nn2-c2ccc(S(N)(=O)=O)cc2)cc1`, the Potency was 16.8 µM (active).
For `CC(C)(C)C(=O)Oc1ccc(S(=O)(=O)Nc2ccccc2C(=O)NCC(=O)O)cc1`, the Potency was “inactive”.
In the case of `CC#C[C@]1(O)CC[C@H]2[C@@H]3CCC4=CC(=O)CCC4=C3[C@@H](c3ccc(N(C)C)cc3)C[C@@]21C`, the Potency is reported as 2.64 µM (active).
With `CC1(C)O[C@H]2CC(=O)OC[C@]23[C@H]2CC[C@@]4(C)[C@H](c5ccoc5)OC(=O)[C@H]5O[C@]54[C@]2(C)C(=O)C[C@@H]13` the Potency was “inactive”.
With `Clc1ccc2c(c1)C(N1CCNCC1)=Nc1ccccc1O2` the Potency was “inactive”.
In the case of `CN(C)C(=N)N=C(N)N`, the Potency is reported as “inactive”.
With `Clc1ccc(C(c2ccccc2Cl)C(Cl)Cl)cc1` (stereo unspecified) the Potency was 16.8 µM (active) and 18.7 µM (active).
In the case of `Cn1ccc2cc3c(cc21)CCN3C(=O)Nc1cccnc1`, the Potency is reported as “inactive”.
With `CC[N+](CC)(CC)CCOc1cccc(OCC[N+](CC)(CC)CC)c1OCC[N+](CC)(CC)CC` the Potency was “inactive”.
With `CN(CCOc1ccc(NS(C)(=O)=O)cc1)CCc1ccc(NS(C)(=O)=O)cc1` the Potency was “inactive”.
In the case of `Clc1ccc2nsnc2c1NC1=NCCN1`, the Potency is reported as “inactive”.
With `CN(C)CCCN1c2ccccc2CCc2ccc(Cl)cc21` the Potency was 16.8 µM (active).
